# Assay results reported in PubChem BioAssay (NCATS).
# Several values for one entry are separate records, joined by “and”; a condition that tells them apart may be missing. Equal entries are not always repeated. Records with an inconclusive call do not appear. Activity calls are given as the source filed them. The call rests on the fitted dose curve; in most records, active means well fitted inhibition curve with a large enough effect; inconclusive means small, poorly fitted or top-dose-only effect; inactive means flat fitted curve, though single readings scatter.
# Tested on: CP260
# Experiment: qHTS profiling for inhibitors of Plasmodium falciparum proliferation (AID 504749); further: nearly all actives have a fitted effect of over 60% in size;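 on activity, negative = inhibition: 0% = DMSO vehicle and full inhibition = artemisinin control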
# Settings: P. falciparum in erythrocytes, SYBR Green DNA, 72 h; series mostly up to 28.7 µM; activity, negative = inhibition: at the top concentration
# Summary of the method: (§1)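 Parasite proliferation within erythrocytes, 72 h exposure. Endpoint: SYBR Green I fluorescence after overnight lysis at room temperature. Controls: 0.29 uM artemisinin, DMSO.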
# Potency means the concentration at half of the fitted maximal effect.
Structure (SMILES),"activity, negative = inhibition",Potency
CNC(=O)NC(O)C(Cl)(Cl)Cl (configuration not stated),-6.69% (inactive),–
NC(=O)CN1CCCC1=O,-0.465% [at 12.8 µM] (inactive),–
CCC1(CC)C(=O)NC(=O)NC1=O,8.77% (inactive),–
O=c1n(Cl)c(=O)n(Cl)c(=O)n1Cl,-0.47% (inactive),–
CC(C)C(Br)C(=O)NC(N)=O (configuration not stated),-17.9% (inactive),–
CN(C)C(=S)SSC(=S)N(C)C,–,0.891 µM (active)
COP(=S)(OC)Oc1ccc(Sc2ccc(OP(=S)(OC)OC)cc2)cc1,5.86% (inactive),–
NCc1cccnc1,0.966% (inactive),–
COc1ccc(C(=O)N2CCCC2=O)cc1,2.18% (inactive),–
c1ccc2nc(N3CCNCC3)ccc2c1,4.7% (inactive),–
CC(C)(C)OC(=O)c1ncn2c1[C@@H]1CCCN1C(=O)c1c(Br)cccc1-2,-18.5% (inactive),–

# Tested on: CP262
# Experiment: as above
# Settings: P. falciparum in erythrocytes, SYBR Green DNA, 72 h; series mostly up to 28.7 µM; activity, negative = inhibition: at the top concentration
# Summary of the method: as §1
Structure (SMILES),"activity, negative = inhibition",Potency
CCC1(c2ccccc2)CCC(=O)NC1=O (configuration not stated),-4.47% (inactive),–
C[N+]1(CCC(C(N)=O)(c2ccccc2)c2ccccc2)CCCCC1,0.313% (inactive),–
CCC(=O)O[C@H]1CC[C@H]2[C@@H]3CCC4=CC(=O)CC[C@]4(C)[C@H]3CC[C@]12C,2.52% [at 12.8 µM] (inactive),–
OC(c1ccccc1)(c1ccccc1)C1CCNCC1,0% [at 12.8 µM] (inactive),–
CC(C)[N+](C)(CCC(C(N)=O)(c1ccccc1)c1ccccc1)C(C)C,0% [at 12.8 µM] (inactive),–
Cc1ncc2n1-c1ccc(Cl)cc1C(c1ccccc1F)=NC2,21.5% (inactive),–
Cc1ccc(N=CN(C)C=Nc2ccc(C)cc2C)c(C)c1,14.2% (inactive),–
CC(C)NCC(O)c1ccc(N)c(C#N)c1 (configuration not stated),3% (inactive),–
CNC(=O)Oc1cccc2ccccc12,0% (inactive),–
CCNc1nc(Cl)nc(NCC)n1,0% (inactive),–
CC[n+]1c(-c2ccccc2)c2cc(N)ccc2c2ccc(N)cc21,–,95.3 nM (active) and 107 nM (active)
CCCCCCCCCCCC[N+](C)(C)CCOc1ccccc1,–,5.36 µM (active)
CCOC(=O)NC(O)C(Cl)(Cl)Cl (configuration not stated),1.79% (inactive),–
CCN(Cc1ccc(Cl)nc1)/C(=C/[N+](=O)[O-])NC,2.02% (inactive),–
C[C@H]1C(=O)O[C@@H]2CCN3CC=C(COC(=O)[C@](C)(O)[C@]1(C)O)[C@H]23,8.8% (inactive),–
Oc1c(Br)cc(Br)cc1Br,8.28% (inactive),–

Structure (SMILES),"activity, negative = inhibition",Potency
C[C@]12CC[C@H]3[C@@H](CC=C4C[C@@H](O)CC[C@@]43C)[C@@H]1CC[C@@H]2O,0.618% (inactive),–
COP(=O)(OC)C(O)C(Cl)(Cl)Cl (configuration not stated),-4.75% (inactive),–
CCN(CC)C(C)C(=O)c1ccccc1 (configuration not stated),4.53% (inactive),–
COP(=O)(OC)OC=C(Cl)Cl,14.2% (inactive),–
CNC(=O)NC(O)C(Cl)(Cl)Cl (configuration not stated),2.95% (inactive),–
NC(=O)CN1CCCC1=O,9.69% [at 12.8 µM] (inactive),–
CCC1(CC)C(=O)NC(=O)NC1=O,3.28% (inactive),–
O=c1n(Cl)c(=O)n(Cl)c(=O)n1Cl,3.07% (inactive),–
CC(C)C(Br)C(=O)NC(N)=O (configuration not stated),1.89% (inactive),–
CN(C)C(=S)SSC(=S)N(C)C,–,2.13 µM (active)
COP(=S)(OC)Oc1ccc(Sc2ccc(OP(=S)(OC)OC)cc2)cc1,9.51% (inactive),–
NCc1cccnc1,0.758% (inactive),–
COc1ccc(C(=O)N2CCCC2=O)cc1,-29% (inactive),–
c1ccc2nc(N3CCNCC3)ccc2c1,8.16% (inactive),–
CC(C)(C)OC(=O)c1ncn2c1[C@@H]1CCCN1C(=O)c1c(Br)cccc1-2,0% (inactive),–
